Data on 36 compounds can be found in the supplement of paper PMC12494721.

Structures can show the parent of a compound that is named as a salt.

One assay deals with Klebsiella aerogenes DSM 30053. Nature of the assay: growth (OD595) fold change vs plate DMSO controls (fold change (ratio)); higher = more growth. As to conditions: 20 µM; incubation time: 27 h, anaerobic, 37 °C. Put shortly: (§1)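 The measure reported is growth, taken as fold change against the median of DMSO controls on the same plate. Anaerobic mGAM cultures in 96-well plates (27 h, 37 °C) were read at 595 nm, blank-subtracted, corrected for compound background using 20 µM compound solutions in water, and multiplied by a calibration factor of 5 to give OD. Any fold change above 1.5 became NA, and 2 biological replicates were averaged.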
Take `C#C[C@]1(O)C=C[C@H]2[C@@H]3CCC4=CC(=O)CC[C@@H]4[C@H]3CC[C@@]21CC` [Gestodene]: the growth turned out to be 1.
Same read-out and setting: in the case of `O=C(O)COc1ccc(Cl)cc1Cl` it was 1.07; in that of `CC1COC(Cn2cncn2)(c2ccc(Oc3ccc(Cl)cc3)cc2Cl)O1` (configuration not stated), 1.01; in that of `CC(C)OC(=O)Nc1cccc(Cl)c1`, 1.05.
As for `CCOc1ccc(C(C)(C)COCc2cccc(Oc3ccccc3)c2)cc1`, the growth came to 1.01.
As for `COC(=O)N(OC)c1ccccc1COc1ccn(-c2ccc(Cl)cc2)n1`, the growth amounted to 1.07.
Same read-out and setting: in the case of `CC(O)(CS(=O)(=O)c1ccc(F)cc1)C(=O)Nc1ccc(C#N)c(C(F)(F)F)c1` (configuration not stated) [Bicalutamide] it was 1.08; in that of `CON(C)C(=O)Nc1ccc(Cl)c(Cl)c1`, 1.01; in that of `C[N+]1(C)[C@@H]2CC[C@H]1C[C@@H](OC(=O)C(CO)c1ccccc1)C2` (some centres not stated) [Methylatropine nitrate], 0.989.
Still for that read-out and setting: in the case of `COCc1cnc(C2=NC(C)(C(C)C)C(=O)N2)c(C(=O)O)c1` (configuration not stated) it was 0.971.
On the same count and under the same terms, the same measure for `CO/N=C(/C(=O)OC)c1ccccc1CO/N=C(\C)c1cccc(C(F)(F)F)c1`: 0.98.
As to `COC(=O)N(C(=O)N1CO[C@@]2(C(=O)OC)Cc3cc(Cl)ccc3C2=N1)c1ccc(OC(F)(F)F)cc1`, the growth turned out to be 0.992.
Take `COc1ccc(C(CN(C)C)C2(O)CCCCC2)cc1` (configuration not stated) [Venlafaxine]: the growth was 0.983.
On the same count and under the same terms, the same measure for `C1CCc2nnnn2CC1` [Pentylenetetrazole]: 1.
The same measure, in the same setting: the same measure for `CC(C)CC(N(C)C)C1(c2ccc(Cl)cc2)CCC1` (configuration not stated) [Sibutramine hydrochloride]: 1.01.
The same measure, in the same setting: in the case of `OC(c1ccccc1)(c1ccccc1)C1CCNCC1` [Azacyclonol] it was 1.01.
For the compound `CNC(=O)Oc1cccc(/N=C/N(C)C)c1`, the growth stood at 0.988.
On the same count and under the same terms, in the case of `O=C(O)c1nc(Cl)ccc1Cl` it was 1.01; in that of `CNC(=O)c1cc(C#N)cc(C)c1NC(=O)c1cc(Br)nn1-c1ncccc1Cl`, 0.981.
Take `C[N+]1([O-])[C@@H]2C[C@@H](OC(=O)[C@H](CO)c3ccccc3)C[C@H]1[C@@H]1O[C@@H]12` (some centres not stated) [Scopolamin-N-oxide hydrobromide]: the growth worked out at 1.01.
Same read-out and setting: in the case of `CCC(=O)O[C@@](Cc1ccccc1)(c1ccccc1)[C@@H](C)CN(C)C` [Levopropoxyphene napsylate] it was 1.05.
The same measure, in the same setting: the same measure for `CNC(=O)CSP(=S)(OC)OC`: 1; for `CC(C)[N+](C)(CCC(C(N)=O)(c1ccccc1)c1ccccc1)C(C)C` [Isopropamide iodide]: 0.982.
Same read-out and setting: in the case of `COCC(=O)N(c1c(C)cccc1C)[C@H](C)C(=O)OC` it was 1.03; in that of `O=C1c2ccccc2C(=O)N1SC(Cl)(Cl)Cl`, 0.997.
On to `O=C1C2CC=CCC2C(=O)N1SC(Cl)(Cl)Cl` (configuration not stated), for which the growth is 0.972.
`CN(C)C(=O)Oc1cc(OC(=O)N(C)C)cc(C(O)CNC(C)(C)C)c1` (configuration not stated) [Bambuterol hydrochloride]: the growth amounted to 1.
`CC(C)N(C)S(=O)(=O)NC(=O)c1cc(-n2c(=O)cc(C(F)(F)F)n(C)c2=O)c(F)cc1Cl`: the growth was 1.
`CC[C@H]1CCC[C@H](O[C@H]2CC[C@H](N(C)C)[C@@H](C)O2)[C@@H](C)C(=O)C2=C[C@@H]3[C@@H](C=C(C)[C@@H]4C[C@@H](O[C@@H]5O[C@@H](C)[C@H](OC)[C@@H](OC)[C@H]5OC)C[C@@H]34)[C@@H]2CC(=O)O1.CC[C@H]1CCC[C@H](O[C@H]2CC[C@H](N(C)C)[C@@H](C)O2)[C@@H](C)C(=O)C2=C[C@H]3[C@@H]4C[C@H](O[C@@H]5O[C@@H](C)[C@H](OC)[C@@H](OC)[C@H]5OC)C[C@H]4C=C[C@H]3C2CC(=O)O1`: the growth is 1.01.
In the case of `C[N+]1(C)CCCC(OC(=O)C(O)(c2ccccc2)c2ccccc2)C1` (configuration not stated) [Mepenzolate bromide], the growth was determined as 1.02.
On the same count and under the same terms, the same measure for `COc1cccc(C(=O)NN(C(=O)c2cc(C)cc(C)c2)C(C)(C)C)c1C`: 1.01; for `Cc1cccc(C)c1NC1=NCCCS1` [Xylazine]: 0.959; for `CCN(C)C(=O)Oc1cccc([C@H](C)N(C)C)c1` [Rivastigmine]: 1.02.
Still for that read-out and setting: in the case of `CCCCCCCCCCCCN=C(N)N` it was 1.02.
The same measure, in the same setting: in the case of `CO/C=C(/C(=O)OC)c1ccccc1Oc1cc(Oc2ccccc2C#N)ncn1` it was 1.01; in that of `O=C(O[C@H]1C[N+]2(CCCOc3ccccc3)CCC1CC2)C(O)(c1cccs1)c1cccs1` [Aclidinium bromide], 1.03.

The subject of a further assay is Ruminococcus gnavus DSM 108212. The assay is described as above. As to conditions: 20 µM; incubation time: 27 h, anaerobic, 37 °C. In short, it runs like this:
as §1
With `C#C[C@]1(O)C=C[C@H]2[C@@H]3CCC4=CC(=O)CC[C@@H]4[C@H]3CC[C@@]21CC` [Gestodene], the growth worked out at 0.924.
Same read-out and setting: the same measure for `O=C(O)COc1ccc(Cl)cc1Cl`: 1.22.
Consider `CC1COC(Cn2cncn2)(c2ccc(Oc3ccc(Cl)cc3)cc2Cl)O1` (configuration not stated), for which the growth came out at 1.13.
Take `CC(C)OC(=O)Nc1cccc(Cl)c1`: the growth came out at 0.957.
The same measure, in the same setting: the same measure for `CCOc1ccc(C(C)(C)COCc2cccc(Oc3ccccc3)c2)cc1`: 1.13; for `COC(=O)N(OC)c1ccccc1COc1ccn(-c2ccc(Cl)cc2)n1`: 1.02; for `CC(O)(CS(=O)(=O)c1ccc(F)cc1)C(=O)Nc1ccc(C#N)c(C(F)(F)F)c1` (configuration not stated) [Bicalutamide]: 1.15.
On to `CON(C)C(=O)Nc1ccc(Cl)c(Cl)c1`, for which the growth is 1.07.
The same measure, in the same setting: the same measure for `C[N+]1(C)[C@@H]2CC[C@H]1C[C@@H](OC(=O)C(CO)c1ccccc1)C2` (some centres not stated) [Methylatropine nitrate]: 0.97.
Same read-out and setting: the same measure for `COCc1cnc(C2=NC(C)(C(C)C)C(=O)N2)c(C(=O)O)c1` (configuration not stated): 0.967; for `CO/N=C(/C(=O)OC)c1ccccc1CO/N=C(\C)c1cccc(C(F)(F)F)c1`: 1.1; for `COC(=O)N(C(=O)N1CO[C@@]2(C(=O)OC)Cc3cc(Cl)ccc3C2=N1)c1ccc(OC(F)(F)F)cc1`: 0.903.
Still for that read-out and setting: the same measure for `COc1ccc(C(CN(C)C)C2(O)CCCCC2)cc1` (configuration not stated) [Venlafaxine]: 1.1.
As for `C1CCc2nnnn2CC1` [Pentylenetetrazole], the growth turned out to be 0.873.
Same read-out and setting: in the case of `CC(C)CC(N(C)C)C1(c2ccc(Cl)cc2)CCC1` (configuration not stated) [Sibutramine hydrochloride] it was 0.908; in that of `OC(c1ccccc1)(c1ccccc1)C1CCNCC1` [Azacyclonol], 1.1; in that of `CNC(=O)Oc1cccc(/N=C/N(C)C)c1`, 1.04.
On the same count and under the same terms, in the case of `O=C(O)c1nc(Cl)ccc1Cl` it was 0.95; in that of `CNC(=O)c1cc(C#N)cc(C)c1NC(=O)c1cc(Br)nn1-c1ncccc1Cl`, 1.06.
Still for that read-out and setting: the same measure for `C[N+]1([O-])[C@@H]2C[C@@H](OC(=O)[C@H](CO)c3ccccc3)C[C@H]1[C@@H]1O[C@@H]12` (some centres not stated) [Scopolamin-N-oxide hydrobromide]: 0.938; for `CCC(=O)O[C@@](Cc1ccccc1)(c1ccccc1)[C@@H](C)CN(C)C` [Levopropoxyphene napsylate]: 1.18; for `CNC(=O)CSP(=S)(OC)OC`: 0.99.
As for `CC(C)[N+](C)(CCC(C(N)=O)(c1ccccc1)c1ccccc1)C(C)C` [Isopropamide iodide], the growth worked out at 1.39.
On the same count and under the same terms, the same measure for `COCC(=O)N(c1c(C)cccc1C)[C@H](C)C(=O)OC`: 0.974; for `O=C1c2ccccc2C(=O)N1SC(Cl)(Cl)Cl`: 0.937.
On the same count and under the same terms, in the case of `O=C1C2CC=CCC2C(=O)N1SC(Cl)(Cl)Cl` (configuration not stated) it was 0.931; in that of `CN(C)C(=O)Oc1cc(OC(=O)N(C)C)cc(C(O)CNC(C)(C)C)c1` (configuration not stated) [Bambuterol hydrochloride], 1.18.
The same measure, in the same setting: in the case of `CC(C)N(C)S(=O)(=O)NC(=O)c1cc(-n2c(=O)cc(C(F)(F)F)n(C)c2=O)c(F)cc1Cl` it was 1.03.
Regarding `CC[C@H]1CCC[C@H](O[C@H]2CC[C@H](N(C)C)[C@@H](C)O2)[C@@H](C)C(=O)C2=C[C@@H]3[C@@H](C=C(C)[C@@H]4C[C@@H](O[C@@H]5O[C@@H](C)[C@H](OC)[C@@H](OC)[C@H]5OC)C[C@@H]34)[C@@H]2CC(=O)O1.CC[C@H]1CCC[C@H](O[C@H]2CC[C@H](N(C)C)[C@@H](C)O2)[C@@H](C)C(=O)C2=C[C@H]3[C@@H]4C[C@H](O[C@@H]5O[C@@H](C)[C@H](OC)[C@@H](OC)[C@H]5OC)C[C@H]4C=C[C@H]3C2CC(=O)O1`, the growth was found to be 0.919.
On the same count and under the same terms, in the case of `C[N+]1(C)CCCC(OC(=O)C(O)(c2ccccc2)c2ccccc2)C1` (configuration not stated) [Mepenzolate bromide] it was 0.882; in that of `COc1cccc(C(=O)NN(C(=O)c2cc(C)cc(C)c2)C(C)(C)C)c1C`, 1.17.
Turning to `Cc1cccc(C)c1NC1=NCCCS1` [Xylazine], the growth is 0.87.
On the same count and under the same terms, the same measure for `CCN(C)C(=O)Oc1cccc([C@H](C)N(C)C)c1` [Rivastigmine]: 1.05; for `CCCCCCCCCCCCN=C(N)N`: 1.19.
For `CO/C=C(/C(=O)OC)c1ccccc1Oc1cc(Oc2ccccc2C#N)ncn1`, the growth is 0.966.
Still for that read-out and setting: in the case of `O=C(O[C@H]1C[N+]2(CCCOc3ccccc3)CCC1CC2)C(O)(c1cccs1)c1cccs1` [Aclidinium bromide] it was 1.14.
